Screen size: about 350,000 compounds; about 7,000 (2%) were called active. No stated cut-off is given here; in the data, active means activation above about 40%; inconclusive means no clear call, values can overlap the other calls; inactive means below that. Only a selection was taken, and actives are over-represented in it overall.

A short description of the assay: raisers of Bmi1 knock-in reporter signal – mouse ES cells, Bmi1 luciferase knock-in, single point, esBAF inhibitor project, primary screen (AID 602393).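 Further: 0% = median of the plate's neutral control wells and 100% = double that signal; a rise in the Bmi1 reporter signal indicates esBAF inhibition.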 The following applies: 24 h, at 12.5 µM, stronger effect = higher value, 100% = twice the neutral-well signal.
Consider `C[C@H]1CN([C@@H](C)CO)C(=O)Cc2cc(NC(=O)Nc3cccc4ccccc34)ccc2O[C@@H]1CN(C)C`, for which the reporter increase is -2.18% (inactive).

`Cc1cc(/C=C2/SC(=O)N(CC(=O)OC(C)C)C2=O)c(C)n1C`: the reporter increase is 83.5% (active).

For the molecule `COc1ccc2oc(N)c(C=O)c(=O)c2c1`, the reporter increase was -2.61% (inactive).

As for `Nc1nc(COC(=O)CCC(=O)c2ccc(Cl)cc2)nc(Nc2ccccc2)n1`, the reporter increase is -2.01% (inactive).

Turning to `O=C(C[C@@H]1C[C@@H]2c3cc(NS(=O)(=O)c4ccc(F)cc4)ccc3O[C@@H]2[C@@H](CO)O1)NCc1ccncc1`, the reporter increase is -5.57% (inactive).

Regarding `N/C(=N\OC(=O)c1ccc2c(c1)OCO2)c1ccc(Br)cc1`, the reporter increase is 18.6% (inactive).

Consider `C[C@@H]1CN([C@H](C)CO)C(=O)Cc2cc(NS(=O)(=O)c3ccc(Cl)cc3)ccc2O[C@@H]1CN(C)C`, for which the reporter increase was -0.489% (inactive).

Take `O=C(C[C@H]1C[C@H]2c3cc(NC(=O)C4CCOCC4)ccc3O[C@H]2[C@@H](CO)O1)NCC1CC1`: the reporter increase was 0.385% (inactive).

`COc1ccc(Cc2nnc(NC(=O)Cc3cccs3)s2)cc1`: the reporter increase was -12.5% (inactive).

Regarding `O=C(NCCC1=CCCCC1)c1ccc(-n2cncn2)cc1`, the reporter increase is 42.2% (active).

Regarding `O=C(c1cc2c(s1)CCC2)N1CCN(c2ccccc2)CC1`, the reporter increase is 6.19% (inactive).

With `Fc1cccc(Cc2c(-c3cccc(Cl)c3)nc3ccc(Br)cn23)c1`, the reporter increase was 57.3% (active).

Take `O=C(C[C@@H]1CC[C@H]2[C@@H](COC[C@@H](O)CN2S(=O)(=O)c2cccc(Cl)c2)O1)N1CCCCC1`: the reporter increase was -2.86% (inactive).

For `N#Cc1ccc(C2N=C(c3ccccc3)NO2)cc1` (stereo unspecified), the reporter increase was 65.2% (active).

For the molecule `c1ccc(-c2ccc(OCCN3CCOCC3)cc2)cc1`, the reporter increase is 50.5% (active).

Take `CCN(c1cccc(C)c1)S(=O)(=O)c1ccc(-c2coc(C)n2)cc1`: the reporter increase is 2.04% (inactive).

As for `Cc1nc(-c2ccccc2)sc1-c1nnc(C2CC2)o1`, the reporter increase was 76.8% (active).

Consider `CCNC(=O)C[C@@H]1CC[C@H](NC(=O)C2CCC2)[C@@H](CO)O1`, for which the reporter increase is 4.25% (inactive).

For `Fc1ccc2nc(Nc3nc4c(s3)CCCC4)sc2c1`, the reporter increase was 28.9% (inactive).

For the molecule `CO[C@@H](CN(C)C(=O)c1cnccn1)[C@@H](C)CN([C@@H](C)CO)S(=O)(=O)c1ccc(Cl)cc1`, the reporter increase is 0.654% (inactive).

On to `COc1ccc(-c2cc3ncccc3cn2)cc1`, for which the reporter increase was 10.9% (inactive).

Turning to `CCn1nccc1C(=O)Nc1ccc(S(=O)(=O)NC23CC4CC(CC(C4)C2)C3)cc1`, the reporter increase is 14.5% (inactive).

For the molecule `Cc1noc(C)c1NC(=O)N(C)C[C@@H]1Oc2ccc(NS(C)(=O)=O)cc2C(=O)N([C@H](C)CO)C[C@@H]1C`, the reporter increase was -2.07% (inactive).

For the molecule `CN1C[C@H]2[C@@H](c3ccccc31)[C@@H](CO)N2C(=O)Nc1ccccc1`, the reporter increase is 3.76% (inactive).

Regarding `Cc1noc(C)c1CCC(=O)N1CCCC(CO)(Cc2ccccc2)C1` (stereo unspecified), the reporter increase is 73.8% (active).

In the case of `CO[C@@H]1CC[C@H]2CCN(C)C(=O)C[C@@H](c3ccccc3)CN(C)C(=O)c3cc(C#N)ccc3OC[C@@H]1O2`, the reporter increase is 3.4% (inactive).

`C[C@H](CO)N1C[C@H](C)[C@H](CN(C)C(=O)Nc2ccc(C(F)(F)F)cc2)Oc2ccc(NS(=O)(=O)c3ccccc3)cc2CC1=O`: the reporter increase is -4.41% (inactive).

For `COC(=O)C[C@@H]1CC[C@@H]2[C@H](COc3ccc(NC(=O)c4ccccc4OC)cc3C(=O)N2C)O1`, the reporter increase is -4.7% (inactive).

Turning to `CO[C@@H]1CN(C)C(=O)c2cc(NC(=O)Nc3ccc4c(c3)OCO4)ccc2OC[C@@H](C)NC[C@@H]1C`, the reporter increase was 73.2% (active).

Take `COc1ccc(C2CC(c3ccccc3)=NN2C(=O)CSc2nccc(=O)[nH]2)cc1` (stereo unspecified): the reporter increase is 11.5% (inactive).

Take `COc1ccc(CN(C)C[C@H]2OCCCC[C@H](C)Oc3ccc(NC(=O)NC4CCCCC4)cc3C(=O)N([C@@H](C)CO)C[C@@H]2C)cc1`: the reporter increase is 2.7% (inactive).

With `COc1ccc(CNC(=O)c2cc(=O)c3c(C)cc(C)cc3o2)cc1`, the reporter increase was 1.4% (inactive).

Regarding `COc1ccc(NC(=O)N[C@H]2CC[C@@H](CCNS(=O)(=O)c3cccc(Cl)c3)O[C@H]2CO)cc1`, the reporter increase was 1.55% (inactive).

In the case of `C/C(CC1CC(C)(C)OC1=O)=N/Nc1nc(-c2ccccc2)cs1` (stereo unspecified), the reporter increase was 46.1% (active).

Turning to `COc1ccc(-n2nc(C(=O)NCC(=O)N3CCN(c4ccccc4OC)CC3)c3ccccc3c2=O)c(OC)c1`, the reporter increase was 30.3% (inactive).

Regarding `Cc1cc(=O)c2ccc(NC(=O)c3ccccc3)cc2[nH]1`, the reporter increase was 1.23% (inactive).

Take `O=S(=O)(Nc1ccc2cn[nH]c2c1)c1ccccc1`: the reporter increase was -0.15% (inactive).

Regarding `O=C(NCCN1CCCC1)[C@@H]1N[C@@H]2c3ccc(-c4ccccc4)c(=O)n3C[C@@H]2[C@H]1CO`, the reporter increase is -5.2% (inactive).

As for `CN(C)C(CNC(=O)c1cc2ccccc2o1)c1ccccc1` (stereo unspecified), the reporter increase was 7.21% (inactive).

For the molecule `COc1cccc(CNC(=O)[C@@H]2[C@@H](CO)[C@@H]3Cn4c(ccc(-c5ccncc5)c4=O)[C@H]2N3C(C)=O)c1`, the reporter increase is 5.45% (inactive).

As to `Cc1noc(C)c1CCC(=O)O`, the reporter increase is -5.69% (inactive).

Consider `N#Cc1ccc(-c2ccc3c(c2)[C@H]2[C@H](CCN2Cc2ccc4c(c2)OCO4)[C@@H](CO)N3)cc1`, for which the reporter increase was -8.59% (inactive).

With `CC(=O)Nc1cccc(-c2cc(NC(C)=O)c3ncc(-c4ccccc4)n3c2)c1`, the reporter increase was -27.3% (inactive).

Turning to `COC(=O)c1ccc(Nc2ncnc3sccc23)cc1`, the reporter increase was 41.7% (active).

For the molecule `CCCNC(=O)[C@@H]1[C@@H](CO)[C@@H]2Cn3c(ccc(C4=CCCCC4)c3=O)[C@H]1N2CCC`, the reporter increase is 2.73% (inactive).

Turning to `O=C(COC(=O)c1ccc2c(c1)OCCO2)NCc1ccccc1Cl`, the reporter increase is -1.54% (inactive).

Consider `COc1ccc(S(=O)(=O)N(C)C[C@H]2Oc3ccc(NC(=O)Nc4ccccc4)cc3CC(=O)N([C@H](C)CO)C[C@@H]2C)cc1`, for which the reporter increase is -4.23% (inactive).

Turning to `Cc1nc(-c2ccccc2)sc1-c1nc(-c2ccccc2)ncc1S(=O)(=O)c1ccccc1`, the reporter increase is -0.228% (inactive).

Regarding `COc1ccc2oc(=O)cc(-c3cc4ccccc4o3)c2c1`, the reporter increase is -2.86% (inactive).

As to `COc1cccc(C(=O)Nc2ccc3c(c2)C(=O)N(C)C[C@@H](OC)[C@@H](C)CN(C)[C@@H](C)CO3)c1`, the reporter increase was 1.2% (inactive).

Consider `COc1cc(C(=O)NCC2(c3ccccc3)CCCC2)ccc1OC(C)C`, for which the reporter increase is -10.2% (inactive).

Consider `COc1ccc(S(=O)(=O)N(C)C)cc1NC(=O)CSc1ncccn1`, for which the reporter increase was -0.957% (inactive).

Turning to `COCC(=O)Nc1ccc2c(c1)C(=O)N(C)[C@@H]1CC[C@H](CC(=O)NCC3CC3)O[C@@H]1CO2`, the reporter increase was -2.01% (inactive).

Take `COc1ccc(-c2nc3ccccc3c(=O)n2CCc2ccc(O)cc2)cc1`: the reporter increase was 9.53% (inactive).

Turning to `O=C(C[C@H]1C=C[C@H](NC(=O)c2cnccn2)[C@@H](CO)O1)NCc1ccccc1F`, the reporter increase was -2.01% (inactive).

In the case of `CC1CCN(C(=O)COC(=O)c2cc(=O)[nH]c3ccccc23)CC1`, the reporter increase was 60.1% (active).

For the molecule `O=C1c2ccccc2C(=O)N1CCCCCCN1C(=O)c2ccccc2C1=O`, the reporter increase was 5.74% (inactive).

Regarding `COCC#Cc1ccc2c(c1)O[C@H](CN(C)C(=O)C1CCOCC1)[C@@H](C)CN([C@@H](C)CO)S2(=O)=O`, the reporter increase was 5.12% (inactive).

With `CCc1cccc(C)c1NC(=O)COC(=O)CC1CCCC1`, the reporter increase is 2.51% (inactive).

Turning to `C[C@@H](NC(=O)C[C@@H]1CC[C@@H]2[C@H](COC[C@@H](O)CN2C(=O)Nc2cccc(F)c2)O1)c1ccccc1`, the reporter increase is 11.2% (inactive).

`C[C@@H]1CN([C@H](C)CO)C(=O)c2cc(NC(=O)CCCN(C)C)ccc2O[C@@H](C)CCCCO[C@H]1CN(C)CC1CCCCC1`: the reporter increase was -2.94% (inactive).

For the molecule `COc1cccc(NC(=O)N[C@@H]2C=C[C@H](CC(=O)NCc3ccccn3)O[C@H]2CO)c1`, the reporter increase was -1.55% (inactive).

As for `C[C@@H]1CN([C@H](C)CO)C(=O)c2c(c3ccccc3n2C)-c2ccccc2CO[C@@H]1CN(C)C(=O)Nc1ccccc1`, the reporter increase is 2.44% (inactive).

On to `CSCCNC(=O)c1ccc2nc(Cc3ccccc3F)oc2c1`, for which the reporter increase was 70.4% (active).

As for `O=C(NC1CCCCCC1)C1CCN(C(=O)c2ccc(Cl)cc2)CC1`, the reporter increase was 1.61% (inactive).

`O=C(CSC1=NCCS1)Nc1nc(-c2ccccc2)cs1`: the reporter increase was 5.05% (inactive).

Take `CC(=O)N1[C@H](CO)[C@H](c2ccc(-c3ccccc3)cc2)[C@H]1CNC(=O)C1CC1`: the reporter increase was 2.48% (inactive).

For `C[C@H]1CN([C@@H](C)CO)C(=O)CCCn2nncc2CO[C@H]1CN(C)Cc1ccc2c(c1)OCO2`, the reporter increase is 0.657% (inactive).

On to `C[C@@H]1CN([C@@H](C)CO)C(=O)c2cc(NS(=O)(=O)c3cn(C)cn3)ccc2O[C@@H](C)CCCCO[C@H]1CN(C)S(=O)(=O)c1cccs1`, for which the reporter increase was -0.192% (inactive).

As for `COc1ccc(/C=C/C(=O)c2c(O)cc(OC)cc2OC)cc1`, the reporter increase was 46.9% (active).

For the molecule `O=C(CCCOc1ccccc1)NNC(=O)c1ccc(Cl)cc1`, the reporter increase is -5.87% (inactive).

Take `CCc1cc(C(=O)Nc2nnc(C3CC3)s2)sc1C`: the reporter increase was 53.3% (active).

With `COc1cccc(NC(=O)N(C)C[C@H]2Oc3ncc(C4=CCCCC4)cc3C(=O)N([C@H](C)CO)C[C@H]2C)c1`, the reporter increase was 6.32% (inactive).

For `CCS(=O)(=O)Nc1ccc2c(c1)C(=O)N(C)C[C@@H](OC)[C@@H](C)CN(C(=O)COC)[C@H](C)CO2`, the reporter increase is -2.28% (inactive).

On to `COc1ccc(-c2ccc([C@@H]3[C@@H](C#N)N(C(=O)C4CCCCC4)[C@H]3CO)cc2)cc1`, for which the reporter increase is 9.6% (inactive).

In the case of `Cc1noc(C)c1NC(=O)Nc1ccc2c(c1)C(=O)N([C@H](C)CO)C[C@H](C)[C@H](CN(C)S(=O)(=O)c1cccs1)O2`, the reporter increase is 1.55% (inactive).

Source of the values: PubChem BioAssay AID602393 (Broad Institute, 2012).
